Activity calls are given as the source filed them.
How the values were obtained:
[1] = system: Human papillomavirus type 1a protein E7 (residues 44-93); experiment: HPV1a E7 fragment binders on microarrays, primary screen, biochemical, small-molecule microarray, residues 44-93, 635 nm fluorescence (AID 1108); conditions: small-molecule microarray binding, fluorescence 635 nm; higher = more signal;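 further: E7 fragment applied at 1 µg/mL in TBST for 1 h at 4 C; score combines spot fluorescence with its signal to noise ratio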
[2] = modulators of HCV replicon luciferase signal, primary screen, HCV replication inhibitor project, Huh7 cells, luciferase reporter (AID 1109); conditions: 48 h, higher = more signal;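 further: huh7 hepatoma cells harbouring a luciferase neomycin HCV replicon reporter; luciferase luminescence as measure of HCV replicon replication; test concentration not given here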
[3] = target: Left-right determination factor 2 (Homo sapiens) (UniProt O00292); experiment: LEFTY2 binders on small-molecule microarrays, primary screen, biochemical, small-molecule microarray, 635 nm fluorescence scan (AID 1110); conditions: LEFTY2 binding, higher = more signal
Left-right determination factor 2 (Homo sapiens), sequence (O00292 whole entry, looked up): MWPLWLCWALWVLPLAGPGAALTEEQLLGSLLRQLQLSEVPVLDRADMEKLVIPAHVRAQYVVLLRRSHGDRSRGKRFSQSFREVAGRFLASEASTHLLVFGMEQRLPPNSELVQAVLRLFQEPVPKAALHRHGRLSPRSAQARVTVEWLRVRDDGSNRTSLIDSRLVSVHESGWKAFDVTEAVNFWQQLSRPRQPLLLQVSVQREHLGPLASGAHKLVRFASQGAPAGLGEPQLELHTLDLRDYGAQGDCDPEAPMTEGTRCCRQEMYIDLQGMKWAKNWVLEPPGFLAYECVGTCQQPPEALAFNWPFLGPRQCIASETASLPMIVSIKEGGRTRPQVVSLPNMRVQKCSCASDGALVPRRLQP

[4] = target: Calmodulin-1 (Homo sapiens) (UniProt P0DP23); experiment: CALM1 binders on microarrays, EGTA buffer, profiling panel, biochemical, small-molecule microarray, Cy5-labelled CALM1 (AID 1111); conditions: Cy5-CALM1 binding fluorescence, higher = more signal;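 further: labelled calmodulin applied in Tris saline Tween buffer holding calcium plus EGTA and DTT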
[5] = target: Calmodulin-1 (Homo sapiens) (UniProt P0DP23); experiment: calcium-bound CALM1 binders on microarrays, profiling panel, artefact control for SMM control-protein annotation, biochemical, small-molecule microarray, Cy5-labelled CALM1, plus calcium (AID 1112); conditions: Cy5-CALM1 binding fluorescence, higher = more signal;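 further: score merges spot fluorescence with signal to noise from triplicate slides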
[6] = small-molecule microarray binders of probe aWnt5a, primary screen, biochemical, biotinylated probe, 635/667 nm fluorescence (AID 1113); conditions: higher = more signal;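 further: score merges 667 nm fluorescence intensity with signal-to-noise per printed feature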
[7] = small-molecule microarray binders of probe aShh, primary screen, biochemical, biotinylated probe, 635/667 nm fluorescence (AID 1114); conditions: higher = more signal;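 further: probe is biotin-labelled aShh protein from a stem cell growth factor screen; measures binding of labelled protein to compounds printed on the slide; score merges feature fluorescence at 667 nm with signal-to-noise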
[8] = small-molecule microarray binders of probe aNog, primary screen, biochemical, biotinylated probe, 635/667 nm fluorescence (AID 1115); conditions: higher = more signal;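 further: probe is biotinylated aNog protein used at 0.15 µg/mL for 1 h at 4 C; z-score combines 667 nm fluorescence of each spot with its signal to noise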
[9] = target: Torsin-1A-interacting protein 1 (Homo sapiens) (UniProt Q5JTV8); experiment: LAP1 binders from COS7 cell lysate, primary screen, small-molecule microarray, 635/667 nm fluorescence (AID 1116); conditions: COS7-hLAP1 lysate binding, 635 nm fluorescence, higher = more signal
Torsin-1A-interacting protein 1 (Homo sapiens), sequence (Q5JTV8 whole entry, looked up): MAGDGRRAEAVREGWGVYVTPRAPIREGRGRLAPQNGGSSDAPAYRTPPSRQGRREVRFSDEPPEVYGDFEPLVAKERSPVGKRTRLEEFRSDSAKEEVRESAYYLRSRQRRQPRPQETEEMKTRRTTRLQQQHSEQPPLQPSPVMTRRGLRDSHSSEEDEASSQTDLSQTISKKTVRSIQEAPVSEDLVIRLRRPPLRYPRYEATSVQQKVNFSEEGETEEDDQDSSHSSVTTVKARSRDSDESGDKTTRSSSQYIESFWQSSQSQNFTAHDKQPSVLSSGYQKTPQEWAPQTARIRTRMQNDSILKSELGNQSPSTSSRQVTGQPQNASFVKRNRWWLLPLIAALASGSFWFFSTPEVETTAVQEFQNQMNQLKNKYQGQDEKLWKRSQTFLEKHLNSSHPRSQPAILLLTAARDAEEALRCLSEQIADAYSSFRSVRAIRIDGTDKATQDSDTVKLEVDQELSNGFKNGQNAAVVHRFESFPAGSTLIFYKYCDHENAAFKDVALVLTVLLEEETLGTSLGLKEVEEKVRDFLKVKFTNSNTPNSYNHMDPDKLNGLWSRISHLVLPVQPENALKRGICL

[10] = target: Alpha-bungarotoxin (Bungarus multicinctus) (UniProt P60615); experiment: alpha-bungarotoxin binders on microarray, profiling panel, artefact control for SMM control protein annotation, biochemical, small-molecule microarray, Alexa647 label, 635/667 nm fluorescence (AID 1117); conditions: alpha-BTX-A647 binding fluorescence, higher = more signal
Alpha-bungarotoxin (Bungarus multicinctus), sequence (P60615 whole entry, looked up): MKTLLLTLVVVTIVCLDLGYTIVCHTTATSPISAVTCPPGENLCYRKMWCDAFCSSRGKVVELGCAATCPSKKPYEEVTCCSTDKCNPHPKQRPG

Albumin (Bos taurus) = Albumin (Bos taurus) (UniProt P02769); experiment: bovine serum albumin binders on microarray, profiling panel, artefact control for SMM control protein annotation, biochemical, small-molecule microarray, Alexa647 label, 635/667 nm fluorescence (AID 1118); conditions: BSA-A647 binding, fluorescence 635 nm, higher = more signal;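 further: score merges 667 nm emission intensity and signal-to-noise per printed compound spot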
Albumin (Bos taurus), sequence (P02769 whole entry, looked up): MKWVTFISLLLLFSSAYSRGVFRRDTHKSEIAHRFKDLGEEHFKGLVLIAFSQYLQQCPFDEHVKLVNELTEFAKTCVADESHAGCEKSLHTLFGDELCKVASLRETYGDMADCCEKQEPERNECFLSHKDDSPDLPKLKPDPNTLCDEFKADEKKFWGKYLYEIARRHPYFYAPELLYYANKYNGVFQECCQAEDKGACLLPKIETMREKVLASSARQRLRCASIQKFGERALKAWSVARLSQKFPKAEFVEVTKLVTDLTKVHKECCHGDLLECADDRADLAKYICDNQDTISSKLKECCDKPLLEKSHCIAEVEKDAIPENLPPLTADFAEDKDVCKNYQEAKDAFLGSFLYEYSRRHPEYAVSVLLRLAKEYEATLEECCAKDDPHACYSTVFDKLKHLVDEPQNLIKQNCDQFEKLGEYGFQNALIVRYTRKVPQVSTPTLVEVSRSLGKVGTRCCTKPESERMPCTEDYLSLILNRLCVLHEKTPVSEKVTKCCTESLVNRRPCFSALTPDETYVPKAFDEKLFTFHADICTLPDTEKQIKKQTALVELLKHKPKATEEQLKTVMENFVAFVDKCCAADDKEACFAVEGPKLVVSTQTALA

[11] = small-molecule microarray binders of probe aXIP, primary screen, biochemical, NeuroSMM set, 635/667 nm fluorescence (AID 1119); conditions: higher = more signal, called active from +8 up or from −8 down;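 further: probe is the protein aXip251-270 applied at 1 µg/mL to compound-printed slides; binding of probe to printed compounds measured as 667 nm fluorescence plus signal to noise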
[12] = small-molecule binders of probe aNOTCH3, primary screen, biochemical, small-molecule microarray, 635/667 nm fluorescence (AID 1120); conditions: higher = more signal;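 further: probe is a biotin-tagged antibody raised against NOTCH3 rather than NOTCH3 protein; score merges spot fluorescence near 667 nm with spot signal to noise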
[13] = small-molecule binders of probe aNOTCH2, primary screen, biochemical, small-molecule microarray, 635/667 nm fluorescence (AID 1121); conditions: higher = more signal;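 further: score merges feature fluorescence read at 667 nm with its signal to noise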
[14] = target: Carbonic anhydrase 2 (Homo sapiens) (UniProt P00918); experiment: CAII small-molecule binders, profiling panel, biochemical, small-molecule microarray, Alexa647-labelled CAII (AID 1122); conditions: CAII-A647 binding fluorescence, higher = more signal
[15] = COS7 lysate on small-molecule microarray, probe aHis, 635 nm (AID 1123); conditions: COS7 cell lysate, fluorescence, higher = more signal;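 further: z-score combines 667nm fluorescence intensity with signal-to-noise per printed compound spot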
[16] = compound binding in COS7 lysate, probe aLAP1, primary screen, cell lysate, small-molecule microarray (AID 1124); conditions: probe aLAP1, fluorescence, higher = more signal;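 further: lysate comes from COS7 cells expressing LAP1 and is applied at 0.3 µg/mL; score merges spot fluorescence near 667 nm with signal-to-noise over triplicate slides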
Sam68 (KHDRBS1) = experiment: Sam68 small-molecule binders, primary screen, biochemical, small-molecule microarray, 635 nm fluorescence (AID 1125); conditions: small-molecule microarray binding, higher = more signal;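 further: score merges 667 nm channel intensity with signal to noise over triplicate slides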
[17] = system: Chordin-like protein 2 (CHRDL2); experiment: CHRDL2 small-molecule binders, primary screen, biochemical, small-molecule microarray, 635 nm fluorescence (AID 1126); conditions: small-molecule microarray binding, fluorescence 635 nm; higher = more signal;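 further: printed compound slides probed with Chrdl2 protein at 4 µg/mL for 1 h at 4 C; score merges 667 nm emission intensity with signal to noise over three replicate slides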
[18] = target: Concanavalin-A (Canavalia ensiformis) (UniProt P02866); experiment: ConA small-molecule binders, primary screen, artefact control for SMM control protein annotation, biochemical, small-molecule microarray, Alexa647 label, 635 nm (AID 1127); conditions: ConA-A647 binding fluorescence, higher = more signal;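 further: z combines 667 nm emission intensity with signal-to-noise across three replicate slides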
Concanavalin-A (Canavalia ensiformis), sequence (P02866 whole entry, looked up): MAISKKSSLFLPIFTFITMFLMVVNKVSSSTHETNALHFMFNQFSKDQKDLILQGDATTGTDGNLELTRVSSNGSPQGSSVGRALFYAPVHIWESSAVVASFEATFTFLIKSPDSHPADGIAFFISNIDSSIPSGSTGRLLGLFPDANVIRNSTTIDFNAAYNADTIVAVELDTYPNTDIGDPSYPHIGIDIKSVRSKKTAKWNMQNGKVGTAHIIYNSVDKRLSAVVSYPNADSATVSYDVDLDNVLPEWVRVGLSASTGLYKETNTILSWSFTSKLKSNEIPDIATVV

Row | Compound | composite z-score [1] | z-score [2] | composite z-score [3] | composite z-score [4] | composite z-score [5] | composite z-score [6] | composite z-score [7] | composite z-score [8] | composite z-score [9] | composite z-score [10] | composite z-score (Albumin (Bos taurus)) | composite Z-score [11] | composite z-score [12] | composite z-score [13] | composite z-score [14] | composite z-score [15] | composite z-score [16] | composite z-score (Sam68 (KHDRBS1)) | composite z-score [17] | composite z-score [18]
1 | C=CC[C@]1(C(=O)NCCN2CCOCC2)N=C(c2ccc(OCCCO)cc2)O[C@H]1c1ccccc1CN=[N+]=[N-] | 0.396 | -1.59 | 0.632 | 0.21 | -0.528 | 0.0023 | -0.203 | -0.193 | 0.554 | -0.0452 | -0.91 | 0.363 (inactive) | -0.273 | 0.0855 | 0.724 | 1.41 | 0.034 | 0.826 | 1.38 | -0.438
2 | COCCOC(=O)N1C(=O)[C@@]2(c3cc(C#CCCO)ccc31)[C@H](c1ccccc1OCCO)N1[C@H](c3ccccc3)[C@H](c3ccccc3)OC(=O)[C@H]1[C@@H]2C(=O)Nc1nc2ccccc2s1 | 0.323 | -1.65 | 0.558 | 1.39 | 0.704 | -0.0519 | 0.173 | 0.429 | 1.62 | 2.29 | 0.802 | 0.048 (inactive) | 0.108 | -0.0352 | 0.729 | 2.02 | 0.967 | 1.29 | 0.0314 | 1.09
3 | COc1ccc([Si](C)(C)[C@@H]2[C@@H](CCO)O[C@]3(C(=O)N(Cc4ccc(N5CCCCC5=O)cc4)c4ccccc43)[C@H]2C)cc1 | -0.0334 | -5.11 | 0.216 | 0.121 | 0.188 | -0.0758 | 0.191 | 0.0989 | 0.467 | 0.0967 | 0.116 | 0.385 (inactive) | 0.033 | -0.0515 | 0.304 | 0.828 | 0.503 | 1.31 | 0.507 | 1.12
4 | CCCCO[C@H]1C[C@H]2C(I)=C[C@@H]1C(=O)[C@]21CO1 | -0.977 | -2.7 | 0.312 | -0.331 | -0.502 | -0.0735 | -0.0866 | 0.0327 | -0.243 | -0.0708 | -0.369 | -0.014 (inactive) | -0.0311 | -0.25 | -0.302 | -0.196 | -0.287 | -0.414 | 0.377 | 0.267
5 | COC(=O)c1ccc([C@H](NC(=O)c2ccco2)[C@]2(C)C[C@H]2C2CCCCC2)cc1 | -0.0855 | -0.978 | -1.6 | 1.51 | 1.39 | -0.096 | 0.142 | 1.46 | -0.101 | 0.351 | 0.678 | 0.0201 (inactive) | 0.0179 | -0.0391 | -0.227 | 1.43 | -0.164 | -0.552 | -1.17 | 0.208

From PubChem BioAssay
